# Assay results: PubChem BioAssay (NCATS)
# “And” between values parts separate entries of the source, which are not always exact repeats. Equal values may be shown once. Values without a mark were called inactive. Records with an inconclusive call do not appear. A call without a number means that no potency is given here. The source made the active and inactive calls. Unless noted, calls come from the whole dose curve; as a rule, active = well fitted curve in the direction sought with a large enough effect; inconclusive = small, poorly fitted or top-dose-only effect, or another doubt; inactive = no such curve, though single readings can be large; an effect the other way counts as inactive or inconclusive.
# Assays:
# [1] = target: Glutaminase kidney isoform, mitochondrial (Homo sapiens) (UniProt O94925); experiment: qHTS for Inhibitors of Glutaminase (GLS): LOPAC Validation (AID 624146); note: nearly all actives have a fitted effect of over 60% in size; note: potency is the fitted concentration of half-maximal effect
# Method in brief: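 Glutamate formation by hKGA was monitored fluorometrically using coupled glutamate oxidase, HRP and Amplex Red. Substrate was added as 1 mM L-glutamine solution; incubation was 30 min at RT after an initial read.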
# [2] = qHTS of Trypanosoma Brucei Inhibitors: LOPAC Validation (AID 624147)
# Method in brief: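 Screened from lowest to highest concentration, compounds were pinned into TbPYK/substrate mixtures, and ADP (130 uM final) was added. Plates sat at room temperature for 45 min prior to Kinase-Glo Plus detection by luminescence.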
# [3] = target: Glucagon-like peptide 1 receptor (Homo sapiens) (UniProt P43220); experiment: qHTS of GLP-1 Receptor Agonists: LOPAC Validation (AID 624148);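 note: higher luminescence signal means agonism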
# Method in brief: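 HEK293 cells stably co-expressing a cAMP-responsive luciferase reporter and a hypersensitive GLP-1R were plated 12 h at 37 °C and exposed to compounds for 4-6 hr at 37 °C, 5% CO2. Luminescence was read 12 min after adding detection reagent.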
# [4] = qHTS of Nrf2 Activators: LOPAC Validation (AID 624149)
# Method in brief: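 AREc32_Fluc cells, 1000/well in OPTI-MEM with 5% FBS, grown overnight, then exposed to compounds for 24 hr at 37 deg C, 5% CO2. ARE-driven firefly luciferase read by Steady-Glo luminescence after 30 min at RT.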
# [5] = HTS Assay for Allosteric Antagonists of the Human D2 Dopamine Receptor: Hit Validation in HTRF (AID 624455);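 note: stable D1 dopamine receptor cell line scored for blocking the D1 response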
# Method in brief: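 Hit validation in cells stably expressing the D1 dopamine receptor, run in HTRF format. Compounds were tested for their ability to inhibit the D1-mediated response.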
# [6] = target: Arylsulfatase A (Homo sapiens) (UniProt P15289); experiment: qHTS screen for enhancers of Arylsulfatase A (ASA1): LOPAC Validation Assay (AID 720538)
# Method in brief: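 Read-out: fluorescence at Ex=525/Em=598 nm after 1N NaOH final stop. Patient fibroblasts carrying ASA-I179S had 48h compound exposure, then 14h room-temperature pNCS hydrolysis (0.5mM final) in lysis buffer. Signal increase = enhanced activity.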
# [7] = qHTS for compounds that reverse cellular toxicity of Amyloid beta (A-beta) peptide in yeast: LOPAC Validation Assay (AID 720559)
# Method in brief: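 OD600 growth readout after 48 hr at 30 C; A-beta-toxic yeast plus pinned compounds in medium. Normalization: DMSO = negative, equimolar FeCl3 + clioquinol = positive.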
# [8] = qHTS for Activators of Parkin Expression: LOPAC Validation Assay (NLuc Reporter) (AID 720572)
# Method in brief: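 Neuronal line stably carrying a FLuc/NLuc coincidence reporter under the Parkin promoter, seeded 24 h, then dosed in 7-point series for 24 h at 37 C. NLuc luminescence read after FLuc; normalized to DMSO and positive control (100%).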
# [9] = qHTS for Activators of Parkin Expression: LOPAC Validation Assay (FLuc Reporter) (AID 720573)
# Method in brief: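 FLuc luminescence read-out from a neuronal line expressing a Parkin-promoter-driven coincidence reporter. Cells treated 24 h at 37 C, 5% CO2 with compounds at 7 concentrations; signal increase normalized to DMSO and positive control.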
# [10] = S16 Schwann cell PMP22 intronic element beta-lactamase assay (AID 624044; calls by dose curve; note: nearly all actives have a fitted effect of over 15% in size; note: potency is the fitted concentration of half-maximal effect)
# Method in brief: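 Rat S16 Schwann cells with beta-Lac driven by a PMP22 intronic element, compound-treated 24 h at 37 °C. LiveBLAzer FRET B/G read: 460 nm normalized to potassium clavulanate vs DMSO; 535 nm FRET as viability; concentration-effect curves classified.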
# [11] = qHTS assay for small molecule agonists of the antioxidant response element (ARE) signaling pathway (AID 651741; active = well fitted activation curve with a large enough effect in the signal ratio; the % refers to the signal ratio)
# Method in brief: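 Compounds in DMSO are pinned onto HepG2 ARE-bla cells (2,000/well) that were preincubated 5 h; plates stay 16 h at 37 C, then beta-lactamase activity is detected with LiveBLAzer B/G substrate by fluorescence.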
# [12] = qHTS assay for small molecule activators of the p53 signaling pathway (AID 651743; active = well fitted activation curve with a large enough effect in the signal ratio, not every such curve was filed as active; the % refers to the signal ratio; note: series mostly up to about 92 µM); details: HCT-116 p53RE-bla, beta-lactamase FRET ratio, 16 h; activation: active compounds read high
# Method in brief: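 Cell-based beta-lactamase reporter (p53 response elements, HCT-116 background). After a 5-hour preincubation, cells received compound for 16 hours at 37 C; substrate development ran 2 hours at room temperature.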
# [13] = target: Peroxisome proliferator-activated receptor alpha (Homo sapiens) (UniProt Q07869); experiment: qHTS assay for small molecule agonists of the peroxisome proliferator-activated receptor alpha (PPARalpha) signaling pathway (AID 651778); details: PathHunter PPARalpha complementation, chemiluminescence, 6 h; active compounds read high
# Method in brief: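 Cells plated at 2,000/well and held overnight at 37 C, 5% CO2, then compound added by pin tool for 6 hr; after PathHunter detection reagent and 60 min at room temperature, chemiluminescence from enzyme complementation was read.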
# [14] = qHTS assay for small molecule agonists of the antioxidant response element (ARE) signaling pathway measured by Nrf2-dependant transcriptional activity (AID 720636; active = well fitted curve in the direction sought with a large enough effect in the repeat runs; an effect the other way counts as inactive or inconclusive;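 note: HepG2 cells with an ARE-driven luciferase reporter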)
# Method in brief: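 ONE-Glo luminescence, read 30 min after reagent addition at room temperature, reflected ARE reporter activity in HepG2 cells that had been incubated with compound for 16 hr at 37 C in 1% dialyzed FBS.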
# [15] = qHTS assay for small molecule activators of the nuclear factor-kappa B (NF-kB) signaling pathway (AID 651749; active = well fitted activation curve with a large enough effect in the signal ratio; the % refers to the signal ratio; note: series mostly up to about 77 µM); details: NF-kB-bla ME-180 cells, beta-lactamase FRET ratio, 16 h; active compounds read high
# Method in brief: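 Screening used 2,000 ME-180 reporter cells per well exposed to pinned compound (23 nL) or DMSO; after 16 hr at 37C, beta-lactamase expression under NF-kB control was assessed through FRET.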
# [16] = qHTS assay for environmental chemicals that activate the Aryl hydrocarbon Receptor (AhR) signaling pathway (AID 651777); details: 1A2-DRE human hepatoma cells, luciferase, 24 h; activation: active compounds read high; note: nearly all actives have a fitted effect of over 15% in size
# Method in brief: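 Following a 24 hr incubation with test chemicals at 37 C and 5% CO2, 1A2-DRE human hepatoma cells received One-Glo reagent; after 30 min at room temperature, luciferase output reflected CYP1A2 induction via AhR.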
# [17] = qHTS assay for small molecule disruptors of the mitochondrial membrane potential - 1 hr assay (AID 651754; calls by dose curve; note: nearly all actives have a fitted effect of over 35% in size; note: potency is the fitted concentration of half-maximal effect)
# Method in brief: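 HepG2 cells, attached overnight, were exposed to compound for 1 hr at 37C, then stained 30 min with a potentiometric dye. Ratio of red aggregate (590nm) to green monomer (535nm) fluorescence reports membrane potential; collapse shifts signal toward green.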
# [18] = qHTS assay for small molecule disruptors of the mitochondrial membrane potential - 5 hr assay (AID 651755; calls by dose curve; note: nearly all actives have a fitted effect of over 40% in size; note: potency is the fitted concentration of half-maximal effect)
# Method in brief: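 HepG2 cells, attached overnight at 37C, were exposed to compound or DMSO for 5 hr at 37C, 5% CO2. Mito-MPS dye was then added for 30 min, and fluorescence read at 490/535 nm (monomers) and 540/590 nm (aggregates).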
# [19] = qHTS assay to identify small molecules that stimulate interleukin-8 (IL-8) secretion (AID 651758; active = well fitted activation curve with a large enough effect in the signal ratio; the % refers to the signal ratio)
# Method in brief: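 THP-1, 2000 cells/well; cpd 16 h, 37 C; add cryptate + XL665 anti-IL-8 Abs; RT 1-3 h; TR-FRET read.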
# [20] = target: Nuclear receptor ROR-gamma (Homo sapiens) (UniProt P51449); experiment: qHTS assay for small molecule antagonists of the retinoid-related orphan receptor gamma (ROR-gamma) signaling pathway (AID 651802);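 note: luciferase reporter luminescence driven by ROR response element; series mostly up to about 92 µM; nearly all actives have a fitted effect of over 60% in size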
# Method in brief: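 CHO cells with TET-inducible ROR-gamma and RORE-luciferase reporter, dosed then doxycycline-induced. After 16 h at 37C, One-Glo luminescence read; decreased signal indicates antagonism.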
# Sequence of Glucagon-like peptide 1 receptor (Homo sapiens) (P43220 whole entry, looked up): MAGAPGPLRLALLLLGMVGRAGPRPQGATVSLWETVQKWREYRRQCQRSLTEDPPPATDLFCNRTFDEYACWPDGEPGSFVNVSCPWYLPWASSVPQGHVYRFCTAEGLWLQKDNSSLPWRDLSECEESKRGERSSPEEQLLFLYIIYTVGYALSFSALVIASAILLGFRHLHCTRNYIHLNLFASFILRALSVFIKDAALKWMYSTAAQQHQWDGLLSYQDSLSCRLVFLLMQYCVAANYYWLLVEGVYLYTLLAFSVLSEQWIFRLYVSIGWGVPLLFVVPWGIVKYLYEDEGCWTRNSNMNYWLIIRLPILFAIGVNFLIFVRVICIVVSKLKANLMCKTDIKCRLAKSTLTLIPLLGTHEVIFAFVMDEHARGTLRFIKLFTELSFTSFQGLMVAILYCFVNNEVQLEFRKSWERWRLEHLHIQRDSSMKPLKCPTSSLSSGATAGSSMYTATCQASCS
# Sequence of Peroxisome proliferator-activated receptor alpha (Homo sapiens) (Q07869 whole entry, looked up): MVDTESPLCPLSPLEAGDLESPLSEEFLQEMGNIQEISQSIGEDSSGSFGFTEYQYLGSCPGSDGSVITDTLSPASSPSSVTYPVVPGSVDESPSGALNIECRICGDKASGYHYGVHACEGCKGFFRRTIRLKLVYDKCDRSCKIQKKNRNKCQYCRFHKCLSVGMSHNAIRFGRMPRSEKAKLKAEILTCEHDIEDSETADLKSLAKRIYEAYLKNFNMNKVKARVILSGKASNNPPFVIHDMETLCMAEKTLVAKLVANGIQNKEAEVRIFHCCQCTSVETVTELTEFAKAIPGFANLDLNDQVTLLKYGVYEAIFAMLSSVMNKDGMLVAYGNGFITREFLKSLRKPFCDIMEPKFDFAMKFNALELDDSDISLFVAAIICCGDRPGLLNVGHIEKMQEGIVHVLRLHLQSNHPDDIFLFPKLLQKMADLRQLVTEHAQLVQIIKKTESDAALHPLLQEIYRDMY
# Sequence of Arylsulfatase A (Homo sapiens) (P15289 whole entry, looked up): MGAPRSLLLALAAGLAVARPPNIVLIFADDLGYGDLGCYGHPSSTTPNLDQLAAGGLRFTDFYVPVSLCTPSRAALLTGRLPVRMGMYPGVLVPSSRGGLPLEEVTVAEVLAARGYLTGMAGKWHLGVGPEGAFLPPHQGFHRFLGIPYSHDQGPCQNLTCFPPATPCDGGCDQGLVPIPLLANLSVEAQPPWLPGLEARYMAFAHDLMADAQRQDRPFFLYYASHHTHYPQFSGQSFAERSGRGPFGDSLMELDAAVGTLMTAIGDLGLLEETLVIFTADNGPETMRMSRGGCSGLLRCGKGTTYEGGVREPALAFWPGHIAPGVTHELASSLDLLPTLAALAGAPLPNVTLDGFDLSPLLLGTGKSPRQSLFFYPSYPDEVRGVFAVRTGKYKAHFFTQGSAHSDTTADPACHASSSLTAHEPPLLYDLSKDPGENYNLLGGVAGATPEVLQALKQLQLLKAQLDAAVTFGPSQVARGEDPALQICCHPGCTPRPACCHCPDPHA
# Sequence of Glutaminase kidney isoform, mitochondrial (Homo sapiens) (O94925 whole entry, looked up, canonical isoform): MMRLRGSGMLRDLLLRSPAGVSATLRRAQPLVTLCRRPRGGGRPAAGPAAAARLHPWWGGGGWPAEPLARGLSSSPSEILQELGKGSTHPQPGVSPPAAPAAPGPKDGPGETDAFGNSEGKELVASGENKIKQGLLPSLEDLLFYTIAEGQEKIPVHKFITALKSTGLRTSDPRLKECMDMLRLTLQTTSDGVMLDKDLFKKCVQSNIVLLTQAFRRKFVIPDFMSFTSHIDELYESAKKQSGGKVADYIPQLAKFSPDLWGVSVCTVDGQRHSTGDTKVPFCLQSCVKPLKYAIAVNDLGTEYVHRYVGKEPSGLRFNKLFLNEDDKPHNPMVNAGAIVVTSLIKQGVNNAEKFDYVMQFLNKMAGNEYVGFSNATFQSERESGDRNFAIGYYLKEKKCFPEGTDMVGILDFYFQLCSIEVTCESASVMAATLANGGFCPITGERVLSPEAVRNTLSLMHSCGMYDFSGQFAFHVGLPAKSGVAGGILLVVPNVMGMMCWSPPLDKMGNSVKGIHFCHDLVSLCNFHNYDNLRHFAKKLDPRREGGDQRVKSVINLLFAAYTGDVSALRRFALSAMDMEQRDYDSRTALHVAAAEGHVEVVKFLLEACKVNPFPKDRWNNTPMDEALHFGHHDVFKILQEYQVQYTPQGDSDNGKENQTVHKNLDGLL
# Sequence of Nuclear receptor ROR-gamma (Homo sapiens) (P51449 whole entry, looked up): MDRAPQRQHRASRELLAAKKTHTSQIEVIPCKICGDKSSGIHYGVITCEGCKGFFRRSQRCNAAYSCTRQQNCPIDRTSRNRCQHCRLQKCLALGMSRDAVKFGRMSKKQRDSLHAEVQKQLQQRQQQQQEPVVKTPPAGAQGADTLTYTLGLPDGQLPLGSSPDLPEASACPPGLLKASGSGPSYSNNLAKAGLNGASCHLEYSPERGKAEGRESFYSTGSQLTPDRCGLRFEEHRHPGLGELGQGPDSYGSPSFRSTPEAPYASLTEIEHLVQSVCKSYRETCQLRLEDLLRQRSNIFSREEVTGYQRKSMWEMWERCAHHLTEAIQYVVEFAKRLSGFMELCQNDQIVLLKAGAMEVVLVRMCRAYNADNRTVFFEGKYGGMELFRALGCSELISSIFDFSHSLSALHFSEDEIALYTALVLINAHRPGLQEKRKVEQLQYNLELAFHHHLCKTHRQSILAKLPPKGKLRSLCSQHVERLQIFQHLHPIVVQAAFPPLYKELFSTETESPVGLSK
smiles,measurement,setting,value
C[N+]1(C)CCc2cc3c(cc2[C@H]1[C@@H]1OC(=O)c2c1ccc1c2OCO1)OCO3,Potency,[1],inactive
same,Potency,[2],inactive
same,outcome,[3],inactive
same,Potency,[4],inactive
same,Potency,[5],inactive
same,Potency,[6],inactive
same,outcome,[7],inactive
same,Potency,[8],inactive
same,outcome,[9],inactive
O=C(NCNC(=O)NC1C(=O)NC(=O)N1CO)NC1C(=O)NC(=O)N1CO (stereo not drawn),Potency,[10],inactive
same,Potency,[11],inactive
same,activation,[12],-1.04%
same,max response,[13],-1.19%
same,Potency,[14],inactive
N#CN,Potency,[10],inactive
same,Potency,[11],inactive
same,activation,[15],0.422%
same,activation,[16],1.29%
same,max response,[13],0.0862%
same,Potency,[14],inactive
Oc1ccc2c3c1O[C@H]1c4oc5ccccc5c4C[C@@]4(O)C(C2)N(CC2CC2)CCC314 (stereo partly drawn),Potency,[1],8.91 µM (active)
same,Potency,[2],inactive
same,outcome,[3],inactive
same,Potency,[4],inactive
same,Potency,[5],inactive
same,Potency,[6],inactive
same,outcome,[7],inactive
same,Potency,[8],inactive
same,outcome,[9],inactive
CCN1C[C@@]2(COC)C3[C@@H](OC)C4[C@@H]1C3([C@@H]1C[C@]3(O)[C@H](OC(=O)c5ccccc5)[C@@H]1[C@]4(OC(C)=O)[C@@H](O)[C@@H]3OC)[C@H](OC)C[C@H]2O,Potency,[1],inactive
same,Potency,[2],inactive
same,outcome,[3],inactive
same,Potency,[4],inactive
same,Potency,[5],inactive
same,Potency,[6],inactive
same,outcome,[7],inactive
same,Potency,[8],inactive
same,outcome,[9],inactive
C=CCN1C[C@@H](C)N([C@H](c2ccc(C(=O)N(CC)CC)cc2)c2cccc(OC)c2)C[C@@H]1C,Potency,[1],inactive
same,Potency,[2],inactive
same,outcome,[3],inactive
same,Potency,[4],inactive
same,Potency,[5],inactive
same,Potency,[6],inactive
same,outcome,[7],inactive
same,Potency,[8],inactive
same,outcome,[9],inactive
ClCC1CO1 (stereo not drawn),Potency,[10],inactive
same,activation,[12],-3.68%
same,activation,[15],0.581%
same,Potency,[17],inactive
same,Potency,[18],inactive
same,Potency,[19],inactive
same,activation,[16],-0.99%
same,max response,[13],-4.69%
same,Potency,[20],inactive
same,Potency,[14],inactive
O=C1C2CC=CCC2C(=O)N1SC(Cl)(Cl)Cl (stereo not drawn),Potency,[10],22.4 µM (active)
same,activation,[12],-1.26% and 18.6%
same,activation,[15],-2.11%
same,Potency,[17],26.6 µM (active) and 33.5 µM (active)
same,Potency,[18],23.7 µM (active) and 33.5 µM (active)
same,activation,[16],-4.61% and -3.77% and 2.69%
same,max response,[13],-6.31% and -2.76% and -2.09%
same,Potency,[14],inactive
CP(=O)(O)C1=CCNCC1,Potency,[1],inactive
same,Potency,[2],inactive
same,outcome,[3],inactive
same,Potency,[4],inactive
same,Potency,[5],inactive
same,Potency,[6],inactive
same,outcome,[7],inactive
same,Potency,[8],inactive
same,outcome,[9],inactive
N[C@@]1(C(=O)O)CC[C@@H](C(=O)O)C1,Potency,[1],inactive
same,Potency,[2],inactive
same,outcome,[3],inactive
same,Potency,[4],inactive
same,Potency,[5],inactive
same,Potency,[6],inactive
same,outcome,[7],inactive
same,Potency,[8],inactive
same,outcome,[9],inactive
